Data on 29 molecules can be found in PubChem BioAssay (Tox21).

Test [1] can be described thus: qHTS assay for small molecules that induce genotoxicity in human embryonic kidney cells expressing luciferase-tagged ATAD5 (AID 651632). Also: nearly all actives have a fitted effect of over 15% in size. Also: potency is read from the fitted curve at half-maximal effect. The essentials:
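Test compounds were delivered by pin tool onto HEK293T reporter cells (2,000/well) expressing ATAD5 fused to luciferase. After 16 hr at 37C, 5% CO2, Amplite was added for 30 min at room temperature and luminescence was measured.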
A general note: qHTS replaces the single test concentration by a dilution series.

Test [2] is described as follows: qHTS assay for small molecules that induce genotoxicity in human embryonic kidney cells expressing luciferase-tagged ATAD5 - cell viability (AID 651634; calls by dose curve; also: nearly all actives have a fitted effect of over 25% in size). The essentials: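 Quantitative high-throughput format. HEK293T cells expressing ATAD5 fused to luciferase were plated at 2,000 cells/well and treated 15.5 hr with compound versus DMSO. Viability was determined by fluorescent live-cell protease substrate, 30 min at 37C.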

Test [3] can be described thus: qHTS assay for small molecule disruptors of the mitochondrial membrane potential - cell viability (AID 720634; calls by dose curve;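 also: human HepG2 liver cancer cells; series mostly up to about 83 µM; nearly all actives have a fitted effect of over 20% in size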). The essentials: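 Same-well counter-screen: following the MMP dye addition, CellTiter-Glo was added to 1 hr compound-treated HepG2 cells and luminescence read after 30 min at room temperature.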
Test [4] in a line: qHTS assay for small molecule disruptors of the mitochondrial membrane potential (AID 720635). Also: potency is read from the fitted curve at half-maximal effect. The essentials:
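Mitochondrial membrane potential tracked with Mito-MPS dye, red aggregates (ex 540/em 590 nm) against green monomers (ex 490/em 535 nm). Compound treatment 1 hr at 37C, dye 30 min in HepG2.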

Test [5] can be described thus: qHTS assay to test for compound auto fluorescence at 590 nm (red) in HepG2 cells (AID 720674). The essentials: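 We screened compounds on adherent HepG2 cells, incubating them for an hour at 37 C in 5% CO2 before reading emission at 590 nm under 540 nm excitation; values reflect equivalence to Rose Bengal sodium fluorescence.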
The nature of test [6]: qHTS assay to test for compound auto fluorescence at 535 nm (green) in HepG2 cells (AID 720675).
Test [7] in a line: qHTS assay to test for compound auto fluorescence at 460 nm (blue) in HEK293 cells (AID 720678). The essentials: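 Intrinsic compound fluorescence is recorded in live HEK293 cultures after overnight incubation at 37C, 5% CO2, using excitation 405 nm and emission 460 nm. Values are referenced to triamterene.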
The nature of test [8]: qHTS assay to test for compound auto fluorescence at 590 nm (red) in HEK293 cells (AID 720679). The essentials:
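Red autofluorescence, HEK293 cells: 2,000 cells/well; attach 4-5 hr 37C; add 23 nL cpd or DMSO; incubate o/n 37C 5% CO2; read Ex540/Em590; Rose Bengal sodium reference.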

Test [9] is described as follows: qHTS assay for small molecule agonists of the p53 signaling pathway - cell viability (AID 651633; calls by dose curve; also: nearly all actives have a fitted effect of over 30% in size; also: potency is read from the fitted curve at half-maximal effect). The essentials:
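Viability counter-read: CellTiter-Glo luminescence (30 min, room temperature) in the same p53RE-bla plates. These plates had been exposed to compounds for 16 h at 37 C.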

A number with no mark means an inactive call. Records with an inconclusive call do not appear. Activity calls are given as the source filed them. Unless noted, calls follow the shape of the dose curve; as a rule, active = well fitted curve in the direction sought with a large enough effect in the repeat runs; inconclusive = weak or mixed curves; inactive = no such curve, though single readings can be large; an effect the other way counts as inactive or inconclusive.
% is scaled to controls: 0 for no effect and ±100 for the full control effect.

With `CC(C)(C)c1ccc(CCC=O)cc1`, the Potency result in [1], in test [2], in test [3], in test [4] and in test [7] was “inactive” each time. Also, the molecule was classed as inactive in [5], in test [6] and in test [8].

For the molecule `CCOc1ccc2c(c1)C(C)CC(C)(C)N2` (stereo unspecified), the Potency result in test [1], in test [2], in test [3] and in test [7] was “inactive” in each case. The outcome in [5] and in [8] was inactive.

On to `Cc1ccc2c(Cl)cc(Cl)c(O)c2n1`, for which the Potency in test [1] was 5.96 µM (active); in [9], 0.944 µM (active); in test [4] it was 9.44 µM (active). Moreover, the outcome in [5], in test [6] and in test [8] was inactive. For the same molecule, the Potency result in test [7] is “inactive”.

For the molecule `O=C(Nc1ccc2c(c1)Cc1ccccc1-2)C(F)(F)F`, the Potency result in [1], in test [2] and in test [7] was “inactive” each time. In test [4], the Potency was 17.2 µM (active). Moreover, the result in test [5], in test [6] and in test [8] was inactive.

`O=c1[nH]nc(-c2ccc([N+](=O)[O-])o2)o1`: the Potency result in test [1], in test [9] and in test [7] was “inactive” in each case. The Potency in test [4] is 43.3 µM (active). The outcome in [5], in [6] and in test [8] was inactive.

For `CCOc1ccccc1O`, the Potency entry in test [1], in test [2], in [3], in test [4] and in test [7] was “inactive” in each case. Besides, the molecule was classed as inactive in test [5], in test [6] and in test [8].

For the molecule `Nc1ccccc1Nc1ccccc1`, the Potency result in test [1], in test [3] and in test [7] was “inactive” each time. The molecule was classed as inactive in test [5], in [6] and in [8].

`O=C(O)c1ccc2c(c1)nc(C(=O)NC1CCN(C3CC3)CC1)n2Cc1cc(-c2ccc(Cl)s2)on1`: the Potency entry in [1], in test [2] and in test [3] was “inactive” in each case. The fluorescence, relative to Rose Bengal in test [5] is 0.429% [at 18.6 µM]. Also, in [6], the fluorescence, % of fluorescein control is -0.0395% [at 18.6 µM]. In addition, the fluorescence, % of triamterene in [7] was 0.0005% [at 18.6 µM]. In addition, the fluorescence, % of fluorescent control in test [8] is 0.147% [at 18.6 µM].

As for `Cc1ccc(NC=O)c(C)c1`, the Potency result in test [1], in test [9], in test [3] and in test [7] was “inactive” each time. For the same molecule, the molecule was called inactive in test [5], in test [6] and in test [8].

In the case of `C[C@@H](O)[C@H]1C(=O)N2C(C(=O)O)=C(S[C@@H]3CN[C@H](CNS(N)(=O)=O)C3)[C@H](C)[C@H]12`, the Potency entry in [1], in test [2], in test [3], in test [4] and in [7] was “inactive” throughout. Further, the call in test [5] and in test [8] was inactive.

With `Nc1ccc(C(=O)Oc2ccccc2)c(O)c1`, the values for the Potency in [1] and in test [4] were 9.44 µM (active) and 29.8 µM (active), respectively. Further, the Potency result in test [2] and in test [7] was “inactive” throughout. Besides, the molecule was called inactive in test [5], in test [6] and in test [8].

As for `O=C1c2ccccc2C(=O)c2c1ccc(O)c2O`, the Potency result in test [1], in test [3] and in test [7] was “inactive” each time. Moreover, in test [4], the Potency is 9.44 µM (active). Besides, the outcome in [5] and in [8] was inactive.

`Nc1ccc(-c2ccc(F)cc2)cc1`: the Potency result in test [9], in test [2], in test [3] and in test [7] was “inactive” in each case. For the same molecule, the molecule was classed as inactive in test [5], in [6] and in test [8].

On to `O=C(NC1CCN(CCc2c[nH]c3ccccc23)CC1)c1ccccc1`, for which the Potency entry in test [1], in test [2], in test [3] and in test [7] was “inactive” each time. The result in [5], in [6] and in [8] was inactive.

`Cc1nc2sccn2c(=O)c1CCN1CCC(=C(c2ccc(F)cc2)c2ccc(F)cc2)CC1`: the Potency entry in test [1], in test [2], in test [3] and in test [7] was “inactive” in each case. Also, the outcome in test [5], in test [6] and in test [8] was inactive.

Turning to `CCCOC(C)=O`, the Potency entry in test [1], in [2], in test [3] and in [7] was “inactive” each time. Further, the call in [5], in test [6] and in [8] was inactive.

Turning to `CCCC1CCOC(C)S1` (stereo unspecified), the Potency result in test [1], in test [2], in [3], in test [4] and in test [7] was “inactive” each time. Moreover, the outcome in test [5] and in [8] was inactive.

For `C=CC(C)CCC=C(C)C` (stereo unspecified), the Potency result in test [1], in test [2], in test [3] and in test [7] was “inactive” in each case. The result in test [5], in test [6] and in test [8] was inactive.

As to `Clc1ccccc1-c1nc(-c2ccncc2)no1`, the Potency in test [1] was 6.68 µM (active). The Potency result in test [2], in [3], in [4] and in test [7] was “inactive” throughout. Further, the molecule was called inactive in [5], in test [6] and in [8].

For the molecule `c1ccc(-c2ccc(-c3ccccc3)cc2)cc1`, the Potency entry in test [9], in test [2] and in test [3] was “inactive” each time. Moreover, the fluorescence, relative to Rose Bengal in test [5] was -0.399% [at 18.6 µM]. In test [6], the fluorescence, % of fluorescein control is -0.0708% [at 18.6 µM]. Also, the fluorescence, % of triamterene in [7] was -0.0124% [at 18.6 µM]. Further, the fluorescence, % of fluorescent control in test [8] was 0.554% [at 18.6 µM].

With `FC1(F)C(F)(F)C(F)(F)C2(F)C(F)(C1(F)F)C(F)(F)C(F)(F)C1(F)C(F)(F)C(F)(F)C(F)(F)C(F)(F)C12F` (stereo unspecified), the Potency entry in test [1], in test [2], in [3] and in test [7] was “inactive” each time. In addition, the result in test [5], in [6] and in test [8] was inactive.

Turning to `C[C@]12CCC(=O)C=C1[C@@H]1C[C@@H]1[C@H]1[C@@H]3[C@@H]4C[C@@H]4[C@@]4(CCC(=O)O4)[C@@]3(C)CC[C@@H]12`, the Potency result in test [1], in [2] and in test [7] was “inactive” in each case. The result in test [5] and in test [8] was inactive.

For `COC(=O)c1cc(Cl)ccc1[N+](=O)[O-]`, the Potency result in [1], in [2], in test [3], in [4] and in test [7] was “inactive” in each case. For the same molecule, the call in [5], in [6] and in [8] was inactive.

On to `CC(=O)Nc1ccccc1O`, for which the Potency entry in test [9], in test [2], in test [3] and in test [7] was “inactive” each time. Moreover, the outcome in [5], in test [6] and in test [8] was inactive.

For the molecule `CC(C)=CCC[C@H](C)CCO`, the Potency entry in test [1], in test [2], in test [3] and in [7] was “inactive” throughout. For the same molecule, the molecule was called inactive in [5], in test [6] and in [8].

Turning to `COc1ccc(/C=C/c2cc(OC)cc(=O)o2)cc1`, the Potency entry in [3], in test [4] and in test [7] was “inactive” each time. The call in [5] and in test [8] was inactive.

`COc1ccc(CN(CCN(C)C)c2ncccn2)cc1`: the Potency result in test [9], in test [2], in test [3] and in [7] was “inactive” each time. Moreover, the outcome in test [5], in test [6] and in [8] was inactive.

As to `CC(C)(O)C(=O)O`, the Potency result in [1], in [2], in test [3] and in test [7] was “inactive” each time. The call in test [5], in [6] and in test [8] was inactive.

Consider `CCC(=O)O[C@@H]1C[C@H]2CC[C@]1(C)C2(C)C`, for which the Potency entry in test [1], in [2], in test [3], in test [4] and in test [7] was “inactive” in each case. The outcome in test [5], in test [6] and in [8] was inactive.
